Laboratory results as given in PubChem BioAssay (NCATS).
Results filed as inconclusive are left out. Entries that show only a call come without a potency. Activity calls are given as the source filed them. The call rests on the fitted dose curve; in most records, active means well fitted inhibition curve with a large enough effect; inconclusive means small, poorly fitted or top-dose-only effect; inactive means no such curve, though single readings can be large or run the other way.

target: Rap guanine nucleotide exchange factor 3 (Homo sapiens) (UniProt O95398); assay: Counterscreen qHTS for antagonist of cAMP-regulated guanine nucleotide exchange factor 3 (EPAC1) (AID 1645888); conditions: Rap1B-BODIPY-GDP nucleotide exchange, fluorescence; series mostly up to 154 µM;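 further: fluorescence loss as bound BODIPY-GDP is released from Rap1B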
In short: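 Rap1B-BODIPY-GDP 250 nM + GDP 50 uM; cpds 7-pt, final 9.74 nM–152 uM (activator mode) or from 7.32 nM upwards (inhibitor mode); RT; FI 480/540 nm at 5 and 30 min, then ± cAMP, reread.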

Sequence of Rap guanine nucleotide exchange factor 3 (Homo sapiens) (O95398 whole entry, looked up): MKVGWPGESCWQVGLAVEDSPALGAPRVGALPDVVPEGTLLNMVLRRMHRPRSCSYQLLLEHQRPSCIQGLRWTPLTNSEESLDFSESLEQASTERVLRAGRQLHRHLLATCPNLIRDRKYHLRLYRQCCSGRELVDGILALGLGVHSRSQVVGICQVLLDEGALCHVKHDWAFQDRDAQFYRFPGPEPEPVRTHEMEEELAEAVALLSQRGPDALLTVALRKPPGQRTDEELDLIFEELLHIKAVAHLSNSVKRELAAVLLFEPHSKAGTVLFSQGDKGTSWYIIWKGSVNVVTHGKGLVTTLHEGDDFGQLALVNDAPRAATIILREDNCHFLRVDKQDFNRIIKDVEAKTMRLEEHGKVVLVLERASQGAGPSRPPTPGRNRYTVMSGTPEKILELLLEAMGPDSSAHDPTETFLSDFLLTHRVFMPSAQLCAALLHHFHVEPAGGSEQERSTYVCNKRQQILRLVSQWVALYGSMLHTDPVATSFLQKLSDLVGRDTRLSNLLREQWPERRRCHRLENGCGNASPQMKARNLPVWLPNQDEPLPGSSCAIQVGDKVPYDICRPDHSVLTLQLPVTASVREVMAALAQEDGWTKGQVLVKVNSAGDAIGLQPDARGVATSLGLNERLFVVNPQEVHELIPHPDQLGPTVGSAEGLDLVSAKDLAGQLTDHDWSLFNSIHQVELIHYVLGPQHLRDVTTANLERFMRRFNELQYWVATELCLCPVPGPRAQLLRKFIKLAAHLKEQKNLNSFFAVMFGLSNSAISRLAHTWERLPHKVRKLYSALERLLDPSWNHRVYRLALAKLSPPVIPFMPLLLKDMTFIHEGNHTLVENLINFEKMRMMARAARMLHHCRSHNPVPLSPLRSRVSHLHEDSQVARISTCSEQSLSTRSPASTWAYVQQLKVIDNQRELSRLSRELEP

Row | SMILES | Potency
1 | CCN(C(=O)c1sc2cc(OC)ccc2c1Cl)c1ccccc1 | inactive
2 | Cc1nc2c(C(=O)NCCc3ccccc3)c[nH]n2c(=O)c1Cc1ccc(F)cc1Cl | inactive
3 | Cc1cc2ccccn2c1C(=O)c1ccc(Cl)c([N+](=O)[O-])c1 | inactive
4 | O=C(NCc1ccccc1F)c1ccc(CN2CC(=O)N3CCCCC3C2=O)cc1 (configuration not stated) | inactive
5 | OCCCCC#Cc1c(-c2ccsc2)sc2ccccc12 | inactive
6 | Cc1cccc(CNC(=O)c2ccc(-c3nc(CS(=O)(=O)c4ccccc4)c(C)o3)cc2)c1 | inactive
7 | CCCCCCOC(=O)C(C#N)c1nc2ccccc2nc1N1CCCCC1 (configuration not stated) | inactive
8 | COc1cc(/C=N/NC(=O)c2cc(O)cc(O)c2)ccc1OC(=O)c1ccccc1 | inactive
9 | O=C1/C(=C\c2cccc(O)c2O)SC(=S)N1Cc1ccccc1 | inactive
10 | COc1ccc(Br)cc1CN(C)CC(=O)Nc1c(Cl)cccc1Cl | inactive
11 | COc1ccc([N+](=O)[O-])cc1-c1nc2ccccc2nc1-c1ccccc1 | inactive
12 | O=C1CCC(C(=O)Nc2ccccc2N2CCCC2)=NN1 | inactive
13 | Cc1ccc(-c2noc(-c3nnn(CC(=O)Nc4cc(Cl)ccc4C)c3N)n2)cc1 | inactive
14 | O=C1/C(=C\c2cccnc2)Sc2ccccc21 | inactive
15 | Cc1ccc(S(=O)c2ccc([N+](=O)[O-])c3nonc23)cc1 (configuration not stated) | inactive
16 | CCn1c2ccccc2c2cc(NC(=O)c3ccc(=O)oc3)ccc21 | inactive
17 | O=C(Nc1ccccc1N1CCCCC1)C1=COCCO1 | inactive
18 | c1ccc(NN(Cc2ccccn2)c2ccccc2)cc1 | inactive
19 | COc1ccc(-c2nc3ccccc3n2Cc2ccccc2)cc1 | inactive
20 | CCOc1ccccc1N1CCN(C(=O)c2cc3c(s2)CCC3)CC1 | inactive
21 | Cc1ccccc1SCC(=O)Nc1cc(C(F)(F)F)ccc1N1CCOCC1 | inactive
22 | Cc1cc(Br)cc(C=Nc2ccc(N3CCOCC3)cc2)c1O | inactive
